# Structures can show the parent of a compound that is named as a salt.
# System: Danio rerio larvae (5 dpf)
# Experiment: optomotor response to red moving lines, difference vs DMSO (percentage points (treated minus DMSO)); higher = more of the behaviour than the DMSO vehicle control
# Details: 10 µM; exposure time: 3 h pre-incubation + 3 h imaging
# Method: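 5-dpf wild-type zebrafish larvae were imaged in 96-well plates. They were treated with 190 Tocris FDA-approved drugs at 10 µM (1 µl/ml DMSO) for 3 h before and 3 h during imaging at 28.5 °C, 48 larvae per drug. Automated image analysis gave % time moving and optomotor responses. Values are drug group mean minus DMSO vehicle mean (n=844), in percentage points, for 10 behaviours.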
row,SMILES,optomotor response to red moving lines
1,Cc1ccc(N(CC2=NCCN2)c2cccc(O)c2)cc1 [Phentolamine Mesylate],14.5
2,CC(C)Nc1cccnc1N1CCN(C(=O)c2cc3cc(NS(C)(=O)=O)ccc3[nH]2)CC1 [Delavirdine mesylate],-0.668
3,Cc1ccc(O)c([C@H](CCN(C(C)C)C(C)C)c2ccccc2)c1 [Tolterodine L-tartrate],-0.0985
4,COc1ccccc1Oc1c(NS(=O)(=O)c2ccc(C(C)(C)C)cc2)nc(-c2ncccn2)nc1OCCO [Bosentan],-14
5,CC(C)N(CCCCOCC(=O)NS(C)(=O)=O)c1cnc(-c2ccccc2)c(-c2ccccc2)n1 [Selexipag],-8.23
6,Nc1nc2c(ncn2COCCO)c(=O)[nH]1 [Acyclovir],1.94
7,CCc1nc(N)nc(N)c1-c1ccc(Cl)cc1 [Pyrimethamine],8.52
8,Nc1nc(Cl)nc2c1ncn2[C@@H]1O[C@H](CO)[C@@H](O)[C@@H]1F [Clofarabine],1.11
9,CC(=O)O[C@]1(C(C)=O)CC[C@H]2[C@@H]3C=C(C)C4=CC(=O)CC[C@]4(C)[C@H]3CC[C@@]21C [Megestrol Acetate],3.71
10,CCCCC1=NC2(CCCC2)C(=O)N1Cc1ccc(-c2ccccc2-c2nnn[nH]2)cc1 [Irbesartan],-7.57
11,O=c1n(CCCN2CCN(c3cccc(Cl)c3)CC2)nc2ccccn12 [Trazodone hydrochloride],14.6
12,CCOc1nc2cccc(C(=O)O)c2n1Cc1ccc(-c2ccccc2-c2nnn[nH]2)cc1 [Candesartan],4.89
13,CN(C)C(=N)NC(=N)N [Metformin hydrochloride],17.8
14,CCCC1O[C@@H]2C[C@H]3[C@@H]4CCC5=CC(=O)C=C[C@]5(C)[C@H]4[C@@H](O)C[C@]3(C)[C@]2(C(=O)CO)O1 (stereo not given in full) [Budesonide],12
15,Cc1nc(-c2ccc(OCC(C)C)c(C#N)c2)sc1C(=O)O [Febuxostat],-1.5
16,COC(=O)C1=C(C)NC(C)=C(C(=O)OC(C)C)C1c1cccc2nonc12 (stereo not given) [Isradipine],-7.63
17,CCCc1nn(C)c2c(=O)[nH]c(-c3cc(S(=O)(=O)N4CCN(C)CC4)ccc3OCC)nc12 [Sildenafil citrate],-6
18,Cc1cccc(CN2CCN(C(c3ccccc3)c3ccc(Cl)cc3)CC2)c1 (stereo not given) [Meclizine dihydrochloride],-10.1
19,NS(=O)(=O)Cc1noc2ccccc12 [Zonisamide],13
20,CCCc1nc2c(C)cc(-c3nc4ccccc4n3C)cc2n1Cc1ccc(-c2ccccc2C(=O)O)cc1 [Telmisartan],-8.2

row,SMILES,optomotor response to red moving lines
1,CCCCCCCCc1ccc(CCC(N)(CO)CO)cc1,2.93
2,CN1CCC[C@@H]1CCO[C@](C)(c1ccccc1)c1ccc(Cl)cc1 [Clemastine fumarate],16.7
3,CC1CNc2c(cccc2S(=O)(=O)N[C@@H](CCCNC(=N)N)C(=O)N2CC[C@@H](C)C[C@@H]2C(=O)O)C1 (stereo not given in full) [Argatroban],-3.42
4,OCCOCCN1CCN(C2=Nc3ccccc3Sc3ccccc32)CC1 [Quetiapine hemifumarate],6.92
5,N#Cc1ccc(C(c2ccc(C#N)cc2)n2cncn2)cc1 [Letrozole],-12.7
6,CC(C)C(=O)OCC(=O)[C@@]12O[C@H](C3CCCCC3)O[C@@H]1C[C@H]1[C@@H]3CCC4=CC(=O)C=C[C@]4(C)[C@H]3[C@@H](O)C[C@@]12C [Ciclesonide],-8.97
7,CN1CC[C@@H](NC(=O)Nc2ccc(C#N)cc2)C[C@@H]1c1nc2ccccc2[nH]1,-0.356
8,N#Cc1ccc2[nH]cc(CCCCN3CCN(c4ccc5oc(C(N)=O)cc5c4)CC3)c2c1 [Vilazodone hydrochloride],12.8
9,Nc1nc2[nH]cc(CCc3ccc(C(=O)N[C@@H](CCC(=O)O)C(=O)O)cc3)c2c(=O)[nH]1 [Pemetrexed],-7.22
10,CCOC(=O)c1ncn2c1CN(C)C(=O)c1cc(F)ccc1-2 [Flumazenil],-7.04
11,Cc1cc(C2CCCCC2)n(O)c(=O)c1 [Ciclopirox],-5.18
12,CCOc1cc(CC(=O)N[C@@H](CC(C)C)c2ccccc2N2CCCCC2)ccc1C(=O)O [Repaglinide],3.38
13,CCCCC(=O)N(Cc1ccc(-c2ccccc2-c2nnn[nH]2)cc1)[C@H](C(=O)O)C(C)C [Valsartan],7.8
14,Cc1cn([C@H]2C=C[C@@H](CO)O2)c(=O)[nH]c1=O [Stavudine],9.7
15,CCN(CC)CCNC(=O)c1c(C)[nH]c(/C=C2\C(=O)Nc3ccc(F)cc32)c1C [Sunitinib malate],-0.697
16,Cc1nnc(C(C)C)n1C1C[C@H]2CC[C@@H](C1)N2CC[C@H](NC(=O)C1CCC(F)(F)CC1)c1ccccc1 (stereo in doubt) [Maraviroc],-6.34
17,COc1cccc2c1C(=O)c1c(O)c3c(c(O)c1C2=O)C[C@@](O)(C(=O)CO)C[C@@H]3O[C@H]1C[C@H](N)[C@H](O)[C@H](C)O1 [Doxorubicin hydrochloride],-1.73
18,COC(c1ccccc1)(c1ccccc1)[C@H](Oc1nc(C)cc(C)n1)C(=O)O [Ambrisentan],-4.02
19,CNC(=O)c1ccccc1Sc1ccc2c(/C=C/c3ccccn3)n[nH]c2c1 [Axitinib],1.5
20,Cn1cnc([N+](=O)[O-])c1Sc1ncnc2[nH]cnc12 [Azathioprine],3.86

# Reference: the supplement of paper PMC9023506
